Laboratory results published in ChEMBL document CHEMBL3433997, “St. Jude Leishmania screening dataset” (2016).

Tests used:
Format in all cases: functional
[1] = biological target: Solute carrier family 2, facilitated glucose transporter member 1 (Homo sapiens) (UniProt P11166); assay: ST_JUDE_LEISH: Cytotoxicity at 2uM final concentration against transgenic Leishmania Mexicana promastigotes LmGLUT1 that are glucose transport deficient and complemented with the human glucose transporter GLUT1. Activity is measured by DNA content using SYBR green in vitro
Chain of Solute carrier family 2, facilitated glucose transporter member 1 (Homo sapiens) (P11166 whole entry): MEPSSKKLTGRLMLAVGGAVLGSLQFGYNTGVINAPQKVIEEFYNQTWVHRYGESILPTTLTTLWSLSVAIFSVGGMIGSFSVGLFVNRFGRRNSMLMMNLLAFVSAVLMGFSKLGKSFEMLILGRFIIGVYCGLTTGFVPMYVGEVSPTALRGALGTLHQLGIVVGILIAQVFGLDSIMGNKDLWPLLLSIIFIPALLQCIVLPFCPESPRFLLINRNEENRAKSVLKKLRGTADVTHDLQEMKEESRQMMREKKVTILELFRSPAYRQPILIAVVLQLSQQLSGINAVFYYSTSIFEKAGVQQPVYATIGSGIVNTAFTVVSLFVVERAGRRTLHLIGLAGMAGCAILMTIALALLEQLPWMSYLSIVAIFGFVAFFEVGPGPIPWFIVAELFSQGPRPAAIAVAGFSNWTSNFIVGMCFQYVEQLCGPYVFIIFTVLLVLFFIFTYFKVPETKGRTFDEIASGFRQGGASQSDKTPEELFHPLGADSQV

[2] = biological target: Hexose transporter 1 (Plasmodium falciparum) (UniProt O97467); assay: ST_JUDE_LEISH: Cytotoxicity at 2uM final concentration against transgenic Leishmania Mexicana promastigotes LmPfHT that are glucose transport deficient and complemented with the Plasmodium falciparum hexose transporter. Activity is measured by DNA content using SYBR green in vitro
[3] = biological target: Glucose transporter (Leishmania mexicana) (UniProt O61059); assay: ST_JUDE_LEISH: Cytotoxicity at 2uM final concentration against transgenic Leishmania Mexicana promastigotes LmGT2 that are glucose transport deficient and complemented with the L. Mexicana glucose transporter 2. Activity is measured by DNA content using SYBR green in vitro

SMILES	inhibition [1] [%]	inhibition [2] [%]	inhibition [3] [%]
OC(CN(Cc1ccccc1)Cc1ccccc1)Cn1c2ccc(Cl)cc2c2cc(Cl)ccc21 (stereo unspecified)	-0.34	0.27	1.37
CCN(CC)C(=O)c1cnc(-c2ccccc2)nc1Oc1cccc(Cl)c1	-0.46	2.57	3
Cc1cc(NCC2CCN(CC3CCCCC3)C2)nc(Nc2ccc(Cl)cc2)n1 (stereo unspecified)	7.03	5.29	2.45
COc1ccc2[nH]ccc(=NN=CC=Cc3ccccc3)c2c1	-0.13	2.19	-3.26
Cc1ccc(-n2ncc(C(=O)Nc3cc(Cl)cc(Cl)c3)c2C2CCNCC2)cc1C	3.26	1.43	-0.12
CCOc1ccc(C=CC(=O)Nc2ccc3nc(N4CCN(C)CC4)cc(C)c3c2)cc1OC	3	3.77	1.18
OC(CN1CCN(Cc2ccccc2)CC1)Cn1c(-c2ccccc2)c(-c2ccccc2)c2ccccc21 (stereo unspecified)	2.91	3.3	2.72
CS(=O)(=O)c1ccc(CNCc2ccc(-c3ccc(-c4nc5cc(F)ccc5[nH]4)s3)cc2)cc1	11.6	10.9	8.75
CN(C)S(=O)(=O)c1ccc(Nc2nc(NCCC3C=NC=N3)nc3cc[nH]c(=O)c23)cc1 (stereo unspecified)	4.88	5.35	4.93
CC1(C(=O)Nc2ccc([N+](=O)[O-])cc2O)CC2c3ccccc3C1c1ccccc12 (stereo unspecified)	2.18	3.79	0.74
CCCCN(CCCC)CCNC(=O)c1cc(OC(F)(F)F)ccc1O	1	0.8	0.03
Cc1cc(CN2CC[C@H](NC(=O)c3ccc(Cl)c(Cl)c3)C2)ccc1OC1CCN(C)C1 (stereo partly specified)	-0.24	0.72	-0.09
Oc1ccc2c(c1CNC1CCCCC1)CCCC2	5.27	3.89	4.96
COc1ccc(-c2cccc(NC(=O)c3ccc(F)cc3)c2)cc1CNC(C)C	1.85	3.31	3.19
N#Cc1ccc2c(c1)CCN(CCC1CCC(NC(=O)/C=C/c3cccc4ccccc34)CC1)CC2 (stereo unspecified)	4.36	9.02	2.63
O=c1cc(NCCCCNCc2cccc(Cl)c2)[nH]c2ccccc12	3.6	3.79	1.87
Cc1cc(C(=O)CN2C(=O)NC3(CCCc4ccccc43)C2=O)c(C)n1Cc1ccco1 (stereo unspecified)	1.28	0.08	-1.89
C=CCOC(=O)N1CCC(CNCc2cccc(-c3cccc(-c4nc5ccccc5[nH]4)c3)c2)C1 (stereo unspecified)	-1.85	5.8	0.62
c1ccc(-c2ccc3c(Nc4ccc5[nH]ncc5c4)ccnc3c2)nc1	4.92	4.75	5.04

SMILES	inhibition [1] [%]	inhibition [2] [%]	inhibition [3] [%]
Cc1ccc(O)cc1Nc1c(C(N)=O)cnc2ccc(-c3cncs3)cc12	-2.06	-0.39	-1.28
O=C(NC1CCC(N2CCC(c3nc4ccccc4s3)CC2)CC1)c1cc2ccccc2[nH]1 (stereo unspecified)	-0.44	-2.33	-1.51
O=c1cc(NCCCNCc2ccc3c(c2)OC(F)(F)O3)[nH]c2ccccc12	-0.44	0.16	-1.35
CCc1cc(CNC2CCN(CCc3c(F)cnc4ccc(OC)nc34)CC2)cc2c1OCCO2	23.9	34.5	19.9
COc1cc2c(cc1COc1ccccc1)CCN1Cc3cc(OC)c(OC)cc3CC21 (stereo unspecified)	1.91	0.8	-6.12
O=C1CCCN1CCCNCc1cccc(-c2ccc(-c3nc4cc(C(F)(F)F)ccc4[nH]3)cc2)c1	13.5	13	13
COc1ccc(OC)c(Cc2c(C)nc3nc(N)nc(N)c3c2C)c1	-0.27	0.88	-3.07
CC(=O)c1ccc2nc[nH]c(=O)c2c1	99.2	96.3	91.6
O=S(=O)(NCCN1CCCC1)c1ccc(-c2ccc(CNCc3ccsc3)cc2)cc1	13.4	6.54	5.55
NC(=O)c1cccc(Nc2nccc(Nc3ccc(Oc4ccc5ccccc5c4)cc3)n2)c1	5.67	4.45	0.97
COCCNCc1cccc(-c2ccc3c(Nc4ccc(Oc5cccnc5)cc4)ccnc3c2)c1	1.93	2.56	2.93
OC(Cn1ccnc1)(c1ccc(Cl)cc1Cl)C1CCCCC1 (stereo unspecified)	7.78	1.5	-0.69
Cc1cc(N2Cc3ccccc3C2)nc(Nc2ccc(S(=O)(=O)N3CCOCC3)cc2)n1	1.54	2	1.21
CN(C)CCN(C)Cc1ccc(-c2ccc3c(Nc4ccc(Oc5ccccc5)cc4)ccnc3c2)o1	0.78	2.26	2.63
CCOc1ccc(C(=O)Nc2cc3c(c(C(F)(F)F)c2)CCNC3)cc1Cl	7.38	4.16	5.38
COc1ccc2nccc([C@@H](O)CN3CCC(NCc4nc5ccc(F)cc5[nH]4)CC3)c2c1	2.34	1.93	2.2
CN(CCN1CCCC1)c1nc2cc(-n3cnc4cc(-c5ccc(Cl)cc5)sc4c3=O)ccc2[nH]1	0.93	0.75	1.45
O=C(Nc1cccc(OC2CCN(Cc3ccccc3)CC2)c1)c1ccc([N+](=O)[O-])cc1	4.89	4.94	4.55
